Shown is part of a subset that was picked to be rich in hits.
Artemis inh – Artemis endonuclease inhibitors, primary screen, biochemical, fluorescence intensity, FAM/BHQ-1 hairpin substrate; recombinant Artemis, quenched FAM hairpin cleavage fluorescence; inhibition, % at 10 µM; actives 0.78% (n = 30,000);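 active = at 10 µM dose, at least 30% inhibition, measured as corrected fluorescence normalized to stimulator and neutral control wells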
* hit, by the source's call.

SMILES | Artemis inh
COC(=O)c1cc(NC(=O)c2ccccc2)c(=O)oc1C/C=N\OCc1ccc(Cl)cc1Cl | 1
c1ccc(-c2c(-c3ccccc3)n(Cc3ccco3)c3ncnc(NCCCn4ccnc4)c23)cc1 | 44*
COc1cccc(/C=N/Nc2nn3cnnc3c3ccccc23)c1O | 35*
CSc1nc2ccc(NS(=O)(=O)c3ccc4c(c3)OCCO4)cc2s1 | 34*
CCN(CC)c1ccc(C(=O)n2cnc3ccccc32)cc1 | 30*
COc1ccc(/C=N/NC(=O)c2nn(-c3ccc(C)c(C)c3)c(=O)c3ccccc23)cc1 | 13
c1ccc(-c2cn3c(n2)CCC3)cc1 | -5
CCCc1cc(C(=O)N/N=C/c2ccc(C)o2)c2ccccc2n1 | -3
Cc1cc(/C=N/n2cnnc2)c(C)n1-c1ccc(OCc2ccc(Cl)cc2Cl)cc1 | 42*
COc1ccc(NC(=O)CSc2nc3ccccc3c(=O)n2CCCN2CCCCC2)c(OC)c1 | -3
Cc1ccc2c(c1)c1c3n2CCN(C(=O)CN2CCN(C)CC2)C3CCC1 (stereo not given) | 8
CC1(C)C(=O)Nc2ccccc2N1C(=O)COC(=O)c1ccc(Cl)c(S(=O)(=O)NCc2ccccc2)c1 | 8
COc1ccccc1CN(C(=O)c1ccco1)C(C(=O)NC1CCCC1)c1ccncc1 (stereo not given) | 83*
O=[N+]([O-])c1ccc(NC(=S)N/C(=N/CS(=O)(=O)c2ccccc2)c2ccccc2)cc1 | 1
COc1ccc2c(c1OC)C(=O)OC2CC(=O)c1ccc(N(C)C)cc1 (stereo not given) | 3
CCCCCCCCCCNC(=O)C(=O)Nc1ccccn1 | 5
CC(C)c1ccc(Nc2nc(NCc3ccco3)nc(N3CCOCC3)n2)cc1 | 21
CC(C)C(=O)Nc1ccc(NC(=O)c2cccnc2)cn1 | -3
Cc1cc(NC(=O)CSc2nnc(Cc3ccccc3)o2)no1 | -6
CC(C)(C)c1cc(/C=N/NC(=O)Cc2nc3ccccc3[nH]2)cc(C(C)(C)C)c1O | 32*
Cc1ccc(S(=O)(=O)N(CC(=O)N2CCCCC2)c2cccc(C)c2)cc1 | -3
O=C(COc1ccccc1)NNc1c2ccccc2nc2ccccc12 | 12
CN1CCN(CCC(=O)Nc2ccc3c(c2)OCO3)CC1 | 2
COc1ccccc1S(=O)(=O)Nc1ccc(-c2nnc3n2CCCCC3)cc1 | -4
O=[N+]([O-])c1cc(/C=N/N2CCN(C3c4ccccc4-c4ccccc43)CC2)ccc1Cl | 0
SMILES | Artemis inh
Brc1ccccc1C1=Nn2c(nnc2-c2ccccc2)SC1 | 6
O=C(COC(=O)C1CC(=O)N(c2ccc3c(c2)OCCO3)C1)Nc1ccc2c(c1)CCC2 (stereo not given) | -7
CCn1cc(-c2cc(C(F)(F)F)n3nc(C(=O)O)cc3n2)c(C)n1 | 0
CCNc1nc2c(c(=O)n(Cc3ccccc3)c(=O)n2C)n1Cc1ccccc1 | 4
CSc1nc2ccccc2cc1/C=C(\C#N)c1cccc(Cl)c1 | -4
CCOC(=O)C(C(=O)OCC)C(C(=O)OCC)N1CCOCC1 (stereo not given) | -1
CCCCCCOc1ccc(/C(N)=N/O)cc1 | -7
O=C(NCc1ccco1)c1cc(-c2ccccc2)nc2ccccc12 | -2
O=C(N/N=C/c1cccs1)c1cc(-c2ccc3ccccc3c2)n[nH]1 | 34*
Cc1cc(=O)[nH]c(/N=C(\N)Nc2cccc3ccccc23)n1 | -2
CCn1c(SCC(=O)Nc2oc(-c3ccccc3)c(-c3ccccc3)c2C#N)nnc1-c1ccncc1 | 31*
CCOC(=O)C1=C(c2cccc(Oc3ccccc3)c2)NC(=S)NC1C (stereo not given) | -2
CCS(=O)(=O)NCC(c1cccnc1)N1CCN(c2ccccc2F)CC1 (stereo not given) | -8
N=c1sccn1CC(=O)Nc1ccccc1-c1ccccc1 | -2
Cc1ccccc1NC(=O)CN1C(=O)S/C(=C\c2cccn2-c2cccc(C(=O)O)c2)C1=O | 22
CC(=O)c1cccc(NC(=O)N2CCCC2C(=O)NC2CCCCC2)c1 (stereo not given) | 6
Cc1cc(NC(=O)CCCC(=O)Nc2ccc(F)cc2)no1 | 1
COc1ccc(-n2c(=O)c3ccccc3n(CC(=O)NC3CCCC3)c2=O)cc1 | 3
COC(=O)c1nc2n(n1)C(c1ccc(OC)c(OC)c1OC)C1=C(CCCC1=O)N2 (stereo not given) | -4
COc1ccc(CN2CCC(C(=O)NCCc3ccc(OC)c(OC)c3)CC2)c(OC)c1 | -5
O=C(NCC1CCCO1)c1cc(-c2ccco2)nc2ccccc12 (stereo not given) | 0
COc1cc(NC(=O)c2cccc(Cl)c2)c(OC)cc1NC(=O)CN1CCOCC1 | -2
COc1cccc(Nc2nc(NCCO)c3ccccc3n2)c1 | -7
COc1ccc(C2CC(c3ccccc3)n3nc(NC(=O)c4cccs4)nc3N2)cc1 (stereo not given) | 59*
COCCSc1nnc(NC(=O)C(C)(C)C)s1 | -3
SMILES | Artemis inh
N/N=c1\sc2ccccc2n1-c1ccccc1 | -3
COc1cccc(C2CC(c3ccc(Cl)cc3Cl)Nc3nc(N)nn32)c1 (stereo not given) | 0
CCOc1cc(C(=O)N2CCOCC2)ccc1OCc1ccccc1 | -4
Cn1nc(-c2ccccc2)c(-c2nc(-c3cccc(Cl)c3)no2)c1Cl | 4
Cc1noc(NC(=O)c2ccccc2)c1C#N | 2
COc1ccc(Br)cc1/C=N/NC(=O)c1nc(-c2ccccc2)n2c1CCCCC2 | 30*
CCOC(=O)/C(C#N)=C1/C=Cc2ccccc2N1CC | 0
Cc1ccc(-c2cc(C(=O)NCc3ccco3)c3ccccc3n2)s1 | 3
c1ccc2c(c1)CCOC2CNCCCN1CCCCC1 (stereo not given) | 1
COC(=O)NC(=S)Nc1ccc(Oc2ccc(Cl)cc2Cl)c(Cl)c1 | 10
O=C(NC(=S)Nc1ccc2[nH]ncc2c1)c1ccccc1 | -2
COc1ccc(C(=O)/C=C/N(C)C)cc1OC | 3
Cc1cc(C)c(NC(=O)CC(C)(C)C)c(Cl)c1 | -2
OCn1ncn(-c2ccccc2)c1=S | 8
CNc1nc(-c2c[nH]c3ccccc23)cs1 | 38*
CCOC(=O)C1=C(O)/C(=C/c2ccc(-c3ccccc3C(=O)O)o2)SC1=Nc1ccc(OC)cc1 | 30*
Cc1cc(C(=O)N/N=C/c2cc(Br)ccc2OC(=O)c2ccccc2)n[nH]1 | 10
CCN(CC)c1ccc(C=Nc2ccc(C#N)cc2)c(O)c1 | 2
CCN(CC)CC(O)COc1ccc2c(c1)OCO2 (stereo not given) | -11
CCOc1cc(C2C(C(=O)c3ccc(C)o3)=C(O)C(=O)N2CCc2ccccc2)ccc1O (stereo not given) | 32*
CC(C)Cn1c2c(c(O)c(C(=O)Nc3ncccc3O)c1=O)CCCC2 | 30*
O=C(c1ccccc1CCc1ccccc1)N1CCOCC1 | -2
O=C(Nc1nc2nc(-c3ccccc3)cc(=O)n2[nH]1)c1ccccc1 | -1
C=CCSC1=N/C(=C\C=C\c2ccco2)C(=O)S1 | 15
CC(C)(C)c1ccc(OCc2ccc(C(=O)N/N=C/c3ccc([N+](=O)[O-])cc3)o2)cc1 | 17
SMILES | Artemis inh
C=CCSc1nnc(-c2cc3c(s2)-c2ccccc2CC3)o1 | 1
COC1Cc2ccccc2N(C(=O)N2CCN(CCO)CC2)c2ccccc21 (stereo not given) | 5
CCC(c1nnnn1C(C)(C)C)N1CCN(c2cc(Cl)ccc2C)CC1 (stereo not given) | -3
Cc1ccc(NC2=C/C(=N\S(=O)(=O)c3cccs3)c3ccccc3C2=O)c(C)c1 | 53*
Cc1ccc(CNC(=O)C2CC(=O)N(c3ccc(OCC(=O)N4CCCC4)cc3)C2)cc1 (stereo not given) | -4
N#Cc1c(C(F)(F)F)cc(C2CC2)nc1N1CCCC1 | 2
Cc1csc(NC(=O)Cc2c[nH]c3ccccc23)n1 | -3
